For some of these results: Entries with a potency or affinity are not part of this list.
Legend:
Parameters in all cases: scale not given: direction of the effect not stated beside the values
[1] = target: Protein translocase subunit SecA (Escherichia coli (strain K12)) (UniProt P10408); assay: Assay to Identify E. coli SecA ATPase Inhibitors; format: functional; conditions: 30 µM
[2] = target: T1, Ubiquitin-activating enzyme e1, putative (Leishmania donovani (strain BPK282A1)) (UniProt E9BSI1); assay: Leishmania donovani Ubiquitin Activating Enzyme (LdE1); format: functional; conditions: 30 µM
T1 sequence (whole entry): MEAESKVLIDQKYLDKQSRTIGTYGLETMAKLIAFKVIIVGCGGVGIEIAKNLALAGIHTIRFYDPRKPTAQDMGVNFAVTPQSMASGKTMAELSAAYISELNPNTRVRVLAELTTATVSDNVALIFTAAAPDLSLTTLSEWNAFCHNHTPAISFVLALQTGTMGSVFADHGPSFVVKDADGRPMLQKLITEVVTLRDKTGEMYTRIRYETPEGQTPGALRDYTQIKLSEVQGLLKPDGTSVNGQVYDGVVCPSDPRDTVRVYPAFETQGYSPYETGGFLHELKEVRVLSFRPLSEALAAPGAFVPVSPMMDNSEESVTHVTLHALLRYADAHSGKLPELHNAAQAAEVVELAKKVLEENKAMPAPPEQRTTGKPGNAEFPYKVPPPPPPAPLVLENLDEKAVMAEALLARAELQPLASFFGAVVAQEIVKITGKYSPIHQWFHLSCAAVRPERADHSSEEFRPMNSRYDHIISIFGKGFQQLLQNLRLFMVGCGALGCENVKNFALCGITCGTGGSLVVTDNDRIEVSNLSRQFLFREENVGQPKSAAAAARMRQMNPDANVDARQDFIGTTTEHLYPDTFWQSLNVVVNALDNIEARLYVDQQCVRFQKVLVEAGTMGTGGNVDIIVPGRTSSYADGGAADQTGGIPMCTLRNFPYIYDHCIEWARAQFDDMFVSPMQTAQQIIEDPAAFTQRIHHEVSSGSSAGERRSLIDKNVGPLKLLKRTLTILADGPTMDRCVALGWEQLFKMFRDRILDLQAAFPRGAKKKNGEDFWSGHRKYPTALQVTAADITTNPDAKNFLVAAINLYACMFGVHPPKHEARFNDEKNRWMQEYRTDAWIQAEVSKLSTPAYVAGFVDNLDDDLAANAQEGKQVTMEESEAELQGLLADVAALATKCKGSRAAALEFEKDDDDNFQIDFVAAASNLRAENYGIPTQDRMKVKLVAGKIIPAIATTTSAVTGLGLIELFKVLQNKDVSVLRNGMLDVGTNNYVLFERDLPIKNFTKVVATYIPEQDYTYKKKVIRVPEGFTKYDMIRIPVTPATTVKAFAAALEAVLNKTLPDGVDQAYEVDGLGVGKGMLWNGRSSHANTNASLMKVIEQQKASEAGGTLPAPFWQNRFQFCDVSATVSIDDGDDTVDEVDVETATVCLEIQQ

[3] = target: AMP-activated protein kinase, AMPK (Homo sapiens) (UniProt P54646+O43741+P54619+Q9UGJ0+Q9Y478+Q13131+Q9UGI9); assay: AMP-dependent Kinase enzyme assay. An in vitro enzyme assay that detects ADP turnover that is directly proportional to AMPK activity. This uses naive AMPK that is activated during the assay with MK-8722; format: functional; conditions: 30 µM
[4] = target: Sialic acid-binding Ig-like lectin 9 (Homo sapiens) (UniProt Q9Y336); assay: Hs-Siglec9 ALPHAscreen SOP 20170721; conditions: 10 µM
Trypanosoma cruzi = assay: Trypanosoma cruzi phosphomannomutase and mannose-1-phosphate guanylyltransferase assay; format: functional; conditions: 10 µM
[5] = target: T2, Arginase-2, mitochondrial (Homo sapiens) (UniProt P78540); assay: in vitro enzyme assay to detect the production of urea directly proportional to the activity of Arginase II; format: functional; conditions: 33.3 µM; note: in the data most compounds retested in dose-response had high values
T2 sequence (whole entry): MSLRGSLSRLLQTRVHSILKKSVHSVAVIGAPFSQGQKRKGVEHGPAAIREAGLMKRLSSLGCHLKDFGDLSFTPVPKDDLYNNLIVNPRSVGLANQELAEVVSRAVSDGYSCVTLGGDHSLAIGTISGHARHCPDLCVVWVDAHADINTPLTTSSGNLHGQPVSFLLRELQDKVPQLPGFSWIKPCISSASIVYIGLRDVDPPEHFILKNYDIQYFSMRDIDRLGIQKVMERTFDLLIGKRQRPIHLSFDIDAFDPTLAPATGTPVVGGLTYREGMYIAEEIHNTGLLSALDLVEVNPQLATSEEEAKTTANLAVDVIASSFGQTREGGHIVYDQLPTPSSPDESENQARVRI

[6] = target: T3, Proteasome subunit beta (Trypanosoma cruzi) (UniProt O96673); assay: Trypanosoma cruzi proteasome chymotrypsin-like activity (TcProtChymo) assay.; note: in the data most compounds retested in dose-response had high values; format: functional; conditions: 9.37 µM
T3 sequence (whole entry): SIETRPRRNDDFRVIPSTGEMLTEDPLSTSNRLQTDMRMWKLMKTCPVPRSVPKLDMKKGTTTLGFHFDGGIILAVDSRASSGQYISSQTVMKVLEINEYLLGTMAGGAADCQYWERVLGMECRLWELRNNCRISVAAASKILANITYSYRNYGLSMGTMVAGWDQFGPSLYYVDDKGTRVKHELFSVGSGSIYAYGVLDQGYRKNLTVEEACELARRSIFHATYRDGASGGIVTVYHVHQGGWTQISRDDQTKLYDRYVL

Homo sapiens = species: Homo sapiens; assay: To identify inhibition of the IFN signalling (Jak-Stat) pathway via expression of an eGFP reporter gene under the control of an IFN-stimulated response element (ISRE) containing MxA promoter.; format: functional; conditions: 30 µM
[7] = target: T4, Tyrosyl-tRNA synthetase, putative (Trypanosoma cruzi (strain CL Brener)) (UniProt Q4DSP6); assay: Trypanosoma cruzi tyrosyl tRNA synthetase (TcYRS) _High Tyrosine SOP; format: functional; conditions: 30 µM; note: in the data most compounds retested in dose-response had high values
T4 sequence (whole entry): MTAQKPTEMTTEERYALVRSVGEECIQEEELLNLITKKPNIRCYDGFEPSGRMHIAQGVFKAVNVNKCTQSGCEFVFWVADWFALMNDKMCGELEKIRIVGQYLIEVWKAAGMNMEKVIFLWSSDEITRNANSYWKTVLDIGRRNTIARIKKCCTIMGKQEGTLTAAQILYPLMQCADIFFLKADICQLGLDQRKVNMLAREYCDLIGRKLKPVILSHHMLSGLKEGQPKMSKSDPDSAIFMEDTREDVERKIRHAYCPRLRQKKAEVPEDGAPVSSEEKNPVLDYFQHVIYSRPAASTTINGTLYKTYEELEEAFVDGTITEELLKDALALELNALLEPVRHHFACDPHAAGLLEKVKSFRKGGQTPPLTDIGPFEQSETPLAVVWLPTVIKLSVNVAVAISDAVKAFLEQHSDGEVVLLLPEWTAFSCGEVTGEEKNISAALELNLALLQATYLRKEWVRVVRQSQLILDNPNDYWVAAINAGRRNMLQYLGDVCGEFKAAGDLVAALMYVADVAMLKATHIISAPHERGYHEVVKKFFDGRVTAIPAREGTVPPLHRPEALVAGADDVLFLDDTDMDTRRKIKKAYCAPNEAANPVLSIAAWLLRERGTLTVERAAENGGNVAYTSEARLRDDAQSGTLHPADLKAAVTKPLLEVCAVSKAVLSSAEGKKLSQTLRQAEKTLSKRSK

[8] = target: T4, Tyrosyl-tRNA synthetase, putative (Trypanosoma cruzi (strain CL Brener)); assay: Trypanosoma cruzi tyrosyl tRNA synthetase (TcYRS) SOP; format: functional; conditions: 30 µM
[9] = target: Chromo domain-containing protein 1 (Saccharomyces cerevisiae (strain ATCC 204508 / S288c) (Baker's yeast)) (UniProt P32657); assay: ScCHD-1 Enzyme Inhibition Assay; format: functional; conditions: 30 µM; note: in the data most compounds retested in dose-response had high values
Chromo domain-containing protein 1 (Saccharomyces cerevisiae (strain ATCC 204508 / S288c) (Baker's yeast)), sequence (P32657 whole entry, the tested form may be a part): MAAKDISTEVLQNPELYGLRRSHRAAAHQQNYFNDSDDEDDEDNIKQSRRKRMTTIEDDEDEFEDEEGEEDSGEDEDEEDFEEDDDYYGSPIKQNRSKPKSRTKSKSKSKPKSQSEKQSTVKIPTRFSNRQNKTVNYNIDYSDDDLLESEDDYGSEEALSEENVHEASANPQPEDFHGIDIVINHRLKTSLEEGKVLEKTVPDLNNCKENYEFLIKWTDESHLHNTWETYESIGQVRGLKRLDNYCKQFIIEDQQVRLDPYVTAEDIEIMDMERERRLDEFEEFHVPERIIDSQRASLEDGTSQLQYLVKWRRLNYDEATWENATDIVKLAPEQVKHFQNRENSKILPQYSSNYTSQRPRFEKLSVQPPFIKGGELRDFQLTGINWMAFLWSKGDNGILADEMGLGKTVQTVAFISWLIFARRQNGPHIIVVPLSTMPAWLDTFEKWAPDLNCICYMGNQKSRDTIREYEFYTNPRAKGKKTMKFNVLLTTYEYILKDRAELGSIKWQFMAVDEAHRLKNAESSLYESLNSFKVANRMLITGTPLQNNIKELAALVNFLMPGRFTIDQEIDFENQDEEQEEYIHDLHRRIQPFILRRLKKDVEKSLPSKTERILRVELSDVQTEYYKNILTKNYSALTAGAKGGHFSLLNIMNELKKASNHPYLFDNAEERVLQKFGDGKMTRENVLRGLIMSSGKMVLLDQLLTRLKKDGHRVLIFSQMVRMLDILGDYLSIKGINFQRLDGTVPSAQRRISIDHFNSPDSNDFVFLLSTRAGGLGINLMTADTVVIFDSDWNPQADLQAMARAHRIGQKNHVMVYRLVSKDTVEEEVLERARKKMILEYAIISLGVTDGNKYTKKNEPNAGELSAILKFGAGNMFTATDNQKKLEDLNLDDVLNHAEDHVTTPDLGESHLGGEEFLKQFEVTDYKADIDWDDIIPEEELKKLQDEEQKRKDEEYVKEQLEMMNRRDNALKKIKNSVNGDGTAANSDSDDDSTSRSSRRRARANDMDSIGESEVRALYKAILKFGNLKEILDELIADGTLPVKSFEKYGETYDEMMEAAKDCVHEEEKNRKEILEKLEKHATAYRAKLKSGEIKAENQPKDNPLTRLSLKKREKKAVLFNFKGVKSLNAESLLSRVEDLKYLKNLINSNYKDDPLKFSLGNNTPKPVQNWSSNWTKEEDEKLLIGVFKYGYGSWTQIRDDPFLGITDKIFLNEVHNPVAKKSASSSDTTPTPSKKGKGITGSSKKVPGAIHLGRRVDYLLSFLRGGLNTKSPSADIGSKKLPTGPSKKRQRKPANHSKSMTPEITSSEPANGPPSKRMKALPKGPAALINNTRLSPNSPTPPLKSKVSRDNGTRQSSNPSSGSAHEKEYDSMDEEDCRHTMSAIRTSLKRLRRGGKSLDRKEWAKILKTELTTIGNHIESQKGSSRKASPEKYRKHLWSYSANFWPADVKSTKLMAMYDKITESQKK

Sialic acid-binding Ig-like lectin 9 (Homo sapiens), sequence (Q9Y336 whole entry): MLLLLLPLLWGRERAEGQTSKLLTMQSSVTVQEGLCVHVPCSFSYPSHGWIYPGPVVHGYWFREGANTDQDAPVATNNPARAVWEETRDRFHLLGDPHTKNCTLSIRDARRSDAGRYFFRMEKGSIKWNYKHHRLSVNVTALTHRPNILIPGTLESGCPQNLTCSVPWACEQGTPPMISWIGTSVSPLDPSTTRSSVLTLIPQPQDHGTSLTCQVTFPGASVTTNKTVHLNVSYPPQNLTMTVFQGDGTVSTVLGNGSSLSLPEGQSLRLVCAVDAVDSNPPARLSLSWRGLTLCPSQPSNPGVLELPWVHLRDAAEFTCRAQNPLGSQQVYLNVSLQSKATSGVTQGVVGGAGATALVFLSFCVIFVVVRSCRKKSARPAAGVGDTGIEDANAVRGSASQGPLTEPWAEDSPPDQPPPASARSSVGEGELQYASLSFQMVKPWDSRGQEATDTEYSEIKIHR
Protein translocase subunit SecA (Escherichia coli (strain K12)), sequence (P10408 whole entry): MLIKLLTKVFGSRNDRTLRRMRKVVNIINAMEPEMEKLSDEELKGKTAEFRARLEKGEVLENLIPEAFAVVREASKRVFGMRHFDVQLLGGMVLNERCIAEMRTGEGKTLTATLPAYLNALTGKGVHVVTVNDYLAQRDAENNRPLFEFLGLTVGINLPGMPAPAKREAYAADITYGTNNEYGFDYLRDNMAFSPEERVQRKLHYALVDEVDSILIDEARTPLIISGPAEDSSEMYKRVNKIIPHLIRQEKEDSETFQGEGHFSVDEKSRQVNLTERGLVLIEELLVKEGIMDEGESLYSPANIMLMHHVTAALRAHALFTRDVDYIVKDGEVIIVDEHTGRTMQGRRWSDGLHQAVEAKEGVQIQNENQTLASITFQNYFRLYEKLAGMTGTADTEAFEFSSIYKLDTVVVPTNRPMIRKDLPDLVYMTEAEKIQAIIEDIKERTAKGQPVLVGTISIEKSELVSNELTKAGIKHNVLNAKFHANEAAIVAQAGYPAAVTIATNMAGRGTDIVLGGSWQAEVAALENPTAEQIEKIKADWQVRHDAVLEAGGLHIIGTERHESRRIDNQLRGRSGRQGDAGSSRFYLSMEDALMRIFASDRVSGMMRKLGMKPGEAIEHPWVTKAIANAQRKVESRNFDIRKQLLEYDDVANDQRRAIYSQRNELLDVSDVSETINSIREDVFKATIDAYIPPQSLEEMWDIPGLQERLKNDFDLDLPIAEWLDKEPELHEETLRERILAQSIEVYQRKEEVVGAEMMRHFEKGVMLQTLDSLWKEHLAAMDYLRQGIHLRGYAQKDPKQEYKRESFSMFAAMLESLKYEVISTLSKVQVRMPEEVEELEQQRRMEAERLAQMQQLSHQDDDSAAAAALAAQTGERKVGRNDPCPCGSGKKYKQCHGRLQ

SMILES	Percent Effect [1] [%]	Percent Effect [2] [%]	Percent Effect [3] [%]	Percent Effect [4] [%]	Percent Effect (Trypanosoma cruzi) [%]	Percent Effect [5] [%]	Percent Effect [6] [%]	Percent Effect (Homo sapiens) [%]	Percent Effect [7] [%]	Percent Effect [8] [%]	Percent Effect [9] [%]
CCn1cnnc1CNC(=O)N1CCN(c2cccs2)CC1	-8.91	5.2	-16.1	14.9	14.2	1.78	24.3	7.4	26.2	12.2	-5.95
CC(CNC(=O)c1ccccc1Oc1cccnc1)N(C)C (configuration not stated)	-2.21	10.8	-2.99	12.9	5.41	-0.476	5.69	-6.47	3.7	9.76	-1.53
CN1CCCC(c2cccc(Cc3ccccc3Cl)n2)C1 (configuration not stated)	-3.49	-4.05	7.5	3.2	1.38	-3.48	1.72	5.26	2.15	1.3	-7.93
CCc1ncc2c(n1)CN(Cc1nc(-c3ccsc3)oc1C)CC2	-6.04	-18.4	-33	12.2	-1.77	-0.719	9.73	-1.35	19.2	16.1	2.49
COc1cccc(CCNS(=O)(=O)c2ccc(NC(C)=O)cc2)c1	-3.33	5.26	4.42	-2.24	-4.58	-8.28	17	21.2	1.06	10.4	-4.22
CN(CCNC(=O)NCc1ccncc1)C1CCCC1	-0.694	-5.41	-4.53	1.79	-3.3	0.401	-6.31	7.43	1.48	-1.24	2.18
CC(NC(=O)NCCNc1ncccn1)c1cccs1 (configuration not stated)	-2.16	31.2	32.1	6.3	7.12	-2.49	4.9	12.3	8.74	24.4	-9.75
CCCNC(=O)CN1CCC(C(=O)Nc2cnn(CC)c2)CC1	-4.73	18.4	-9.54	-8.7	-5.13	3.24	3.98	7.34	6.4	18.5	-3.68
CN1CC(=O)N(c2cnn(C)c2)CC12CCN(Cc1ccccc1)C2 (configuration not stated)	-4.4	5.48	-2.44	7.88	10.3	-4.39	4.02	-7.57	5.21	8.64	-4.55
COC(=O)C(c1cc(F)ccc1F)N(C)C(=O)c1csnn1 (configuration not stated)	1.09	16.5	3.37	-5.43	-5.64	-1.5	14.4	21.4	6.25	12.7	-27.1
CC(=O)Nc1nc(C(=O)N2CCCC(c3cc(C)[nH]n3)C2)cs1 (configuration not stated)	-6.81	-28.9	-1.06	8.53	6.63	0.36	2.28	2.32	4.43	11.1	0.638
CS(=O)(=O)N1CCC(O)(Cn2c(C3CC3)nc3ccccc3c2=O)CC1	-6.42	1.35	8	2.72	-4.35	-0.232	5.77	11.6	-1.07	-3.9	7
CCC(CC)c1cc(CNC(=O)N2CCOC(C)C2)on1 (configuration not stated)	-3.56	-2.7	-0.766	-6.02	-1.86	2.23	-2.66	3.72	3.23	1.24	0.0369
O=C1N(c2ccccc2)Cc2nc(=O)[nH]n21	-6.16	9.33	-6.52	1.33	1.38	-3.35	12.2	8.42	4.23	10.3	-10.1
CC(NC(=O)NCCCn1ccnc1)c1ccc2c(c1)CCC(=O)N2 (configuration not stated)	-5.85	22.8	0.7	-8	8.4	-2.66	13	10.8	5.42	24.1	-6.95
O=C1N(Cc2cccc(F)c2F)CCCC1(O)CNC1CCCC1 (configuration not stated)	-6.14	16	-3.79	22.4	5.55	7.29	4.36	4.41	3.83	6.17	97.3
Cc1cn(CC(=O)NC2CCN(S(C)(=O)=O)CC2)c2ccccc12	-4.19	0	0.231	-6.08	-2.44	1.74	3.18	0.23	2.15	8.64	-4.9

— ChEMBL document CHEMBL3988442, “University of Dundee, Small-Polar-MMV Screening Library” (2021)
